TDP1 block = qHTS Assay for Inhibitors of Tyrosyl-DNA Phosphodiesterase (TDP1); Tyrosyl-DNA phosphodiesterase 1 (Homo sapiens), Q9NUW8; Potency, µM (doses to about 130 µM), for the others: at the highest dose activity change, negative = inhibition, actives largely listed as inhibitors; recombinant TDP1, AlphaScreen DNA substrate cleavage; AID 485290, 2010; actives 0.28% (n = 350,000); note: potency is the fitted concentration of half-maximal effect; nearly all actives have a fitted effect of over 40% in size
Target sequence (Q9NUW8 whole entry, looked up): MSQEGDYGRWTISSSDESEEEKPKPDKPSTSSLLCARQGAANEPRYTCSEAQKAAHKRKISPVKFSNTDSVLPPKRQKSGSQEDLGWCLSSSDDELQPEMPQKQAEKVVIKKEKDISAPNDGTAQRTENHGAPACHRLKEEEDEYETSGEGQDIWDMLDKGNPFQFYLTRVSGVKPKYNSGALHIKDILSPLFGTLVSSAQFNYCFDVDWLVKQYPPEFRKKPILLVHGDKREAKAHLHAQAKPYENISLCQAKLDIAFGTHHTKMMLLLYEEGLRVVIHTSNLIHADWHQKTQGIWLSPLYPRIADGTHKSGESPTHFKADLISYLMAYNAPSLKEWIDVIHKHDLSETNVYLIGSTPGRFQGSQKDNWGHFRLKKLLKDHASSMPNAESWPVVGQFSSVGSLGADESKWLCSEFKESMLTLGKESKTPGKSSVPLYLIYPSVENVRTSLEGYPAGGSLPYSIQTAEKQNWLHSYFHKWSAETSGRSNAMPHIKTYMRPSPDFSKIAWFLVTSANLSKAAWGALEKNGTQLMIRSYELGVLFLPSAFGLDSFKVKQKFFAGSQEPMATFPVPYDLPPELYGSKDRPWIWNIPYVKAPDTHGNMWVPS
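E. coli-derived human Tdp1, 1 nM final. Cpd preinc 15 min RT; substrate 15 nM final, 5 min RT; AS bead mix 10 ug/ml final, 10 min RT. Signal loss = tyrosine-FITC cleavage. No-enzyme wells = max signal.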
TDP1 cell noCPT = qHTS for Inhibitors of human tyrosyl-DNA phosphodiesterase 1 (TDP1): qHTS in cells in absence of CPT; DT40 Tdp1-/- hTDP1 cells, no CPT, ATP luminescence, 48 h; actives 15% (n = 420,000); AID 686978, 2013; Potency, µM (doses to about 46.2 µM), for inactives: at the highest dose activity change, negative = growth inhibition, hits mostly inhibitors; note: potency is the fitted concentration of half-maximal effect; nearly all actives have a fitted effect of over 55% in size
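Compound effects on proliferation are scored in DT40 Tdp1-/-;hTDP1 cells in the absence of CPT. ATP levels (CellTiter-Glo luminescence) are recorded after a ≥48 hr, 37 °C incubation.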
Giardia kill = Small Molecules that selectively kill Giardia lamblia: qHTS; Giardia lamblia trophozoite viability; activity change, % at 7.66 µM, hits read low; actives 0.15% (n = 340,000); in the data active = activity change below about -80%; inconclusive = between about -30% and that limit;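 note: parasites exposed to compound for two days anaerobically before the ATP read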
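Each well holds 100 Giardia trophozoites and compound. After two days (48 hrs) at 37 deg C in anaerobic conditions, ATP is quantified by luminescence.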
TDP1 cell CPT = qHTS for Inhibitors of human tyrosyl-DNA phosphodiesterase 1 (TDP1): qHTS in cells in presence of CPT; chicken DT40 Tdp1-/-;hTDP1 cells + 20 nM CPT, ATP luminescence, 48 h; actives 12% (n = 420,000); AID 686979, 2013; Potency, µM (top dose mostly 46.2 µM), without a hit: at the top dose activity change, negative = growth inhibition, most hits filed as inhibitors; note: potency is the fitted concentration of half-maximal effect; nearly all actives have a fitted effect of over 55% in size
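Chicken DT40 Tdp1-/- cells stably complemented with human TDP1 were seeded at 400 cells/well in medium containing 20 nM camptothecin, exposed to pin-transferred compounds, and grown at 37 °C for at least 48 hr. Viability was read as ATP luminescence.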
IL-1B inflam inh = qHTS for Inhibitors of Inflammasome Signaling: IL-1-beta AlphaLISA Primary Screen; THP-1 LPS/ATP IL-1B secretion, AlphaLISA, 16 h; stronger effect = lower value; activity change, % at 57.5 µM; actives 4.7% (n = 360,000); AID 743279, 2014; in the data active = activity change below about -50%; inconclusive = mostly about -30% to -49%
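Secreted IL-1B measured by AlphaLISA bead assay after 16 h compound exposure of THP-1 cells; compounds (final up to 57.5 uM) added 1 h before LPS (250 ng/mL) and ATP (1.25 mM) stimulation; lower signal means less secretion.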
ELG1 repair inh = qHTS screen for small molecules that inhibit ELG1-dependent DNA repair in human embryonic kidney (HEK293T) cells expressing luciferase-tagged ELG1; HEK293T ELG1-luciferase reporter, luminescence, 16 h; DNA damage induced by 5-fluorouridine; AID 504467, 2011; actives 2.3% (n = 330,000); Potency, µM (series often up to 46.1 µM), inactives show top-dose activity change, negative = inhibition, most hits filed as inhibitors; note: potency is the fitted concentration of half-maximal effect; nearly all actives have a fitted effect of over 55% in size
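Step one: seed 2,000 cells per well. Step two: pin-transfer compound or DMSO alongside 5-fluorouridine. Step three: incubate 16 hr, 37 °C, 5% CO2. Step four: add ONE-Glo, wait 30 min, read luminescence.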
The depositor's hits bear a star; ? = inconclusive; . = no result shown; ! = repeats disagree; [ ] = dose if it differs, or a comment. Compounds with a hit are over-represented: about 19% of the library has one in this group of screens. Unless noted, calls come from the whole dose curve; as a rule, active = well fitted curve in the direction sought with a large enough effect; inconclusive = small, poorly fitted or top-dose-only effect, or another doubt; inactive = no such curve, though single readings can be large; an effect the other way counts as inactive or inconclusive. % is set by controls: 0 for no effect and ±100 for the full control effect.

SMILES	TDP1 block	TDP1 cell noCPT	Giardia kill	TDP1 cell CPT	IL-1B inflam inh	ELG1 repair inh
COC(=O)C1=C(c2cc3ccccc3s2)C[C@@H]2CC[C@H]1N2C(=O)NCC1CC1	.	16.4µM*	-7.6	?	10.9	.
CC(C)C(=O)Nc1ccc([N+](=O)[O-])c(C(F)(F)F)c1	-2.8%[56.1 µM]	13µM*	3.3	13.3µM*	8.4	-29.2%
CC(=O)Nc1cccc(-c2ccnc3c2CC(C(=O)NCc2ccco2)O3)c1 (stereo not given)	.	1.64µM*	.	1.84µM*	23.1	.
CC(=O)[C@H]1CC[C@H]2C3CC[C@H]4C[C@](C)(O)CC[C@]4(C)C3CC[C@]12C (stereo not given in full)	4.3%	.	.	.	.	.
CCc1ccc(CNCCc2c[nH]c3ccccc23)cc1	.	25.9µM*	-9.9	?	-52.4*	-17.1%
CSc1ccccc1C(=O)C1CCCN(Cc2ccccn2)C1 (stereo not given)	4.8%	?	19.3	3.3%	30.7	3.6%
CC1=CC(=C2C(=O)NC(=S)NC2=O)C=C(C(F)(F)F)N1CCc1ccccc1	-5.9%	.	.	.	.	2.1%
CCOc1ccccc1CNCCc1ccc2c(c1)OCO2	5.3%	?	-12.6	?	-59.8*	-4.2%
COC(=O)Nc1cccc(OC(=O)Nc2cccc(C)c2)c1	-13.2%	.	.	.	.	.
O=C1NC2C(=CC(O)C(O)C2O)c2cc3c(c(O)c21)OCO3 (stereo not given)	.	0.092µM*	?	0.058µM*	-116.7*	.
Cc1ccc2nc3sc(=O)sc3nc2c1	20.0%	.	.	.	.	.
CC(C)CN1CC[C@@]2(CCCN(C(=O)Oc3ccccc3)C2)C1	.	-11.4%	.	4.5%	.	.
OCCCNc1ccccc1	.	-21.5%	.	8.9%	.	.
Cc1ccccc1-n1c(/C=C/c2ccccn2)nc2ccccc2c1=O	1.2%	23.1µM*	-4.6	18.4µM*	-52.8*	?
COc1cc(-n2c(=S)[nH]c3ccccc3c2=O)c(Cl)cc1Cl	6.7%	25.9µM*	27.6	?	0.5	3.4%
CC(=O)[C@H]1[C@H](C#N)C[C@H]2[C@@H]3CC=C4C[C@@H](O)CC[C@]4(C)[C@H]3CC[C@@]21C	8.7%	12.6µM*!	-20.3	?	14.6	4.5%
Cc1ccc(-n2c(O)c(/C=C3/C(c4ccccc4)=Nc4ccccc43)c(=O)[nH]c2=O)cc1	-2.7%	7.31µM*	14.4	5.8µM*	-57.6*	?
CN[C@@H](Cc1c[nH]c2ccccc12)C(=O)O	9.4%[56.1 µM]	-4.9%	.	-4.4%	.	.
Cc1cccc(OCC(=O)N2CCN(CCc3ccccn3)CC2)c1	4.7%	-4.2%	.	-12.9%	.	.
CCOC(=O)c1cccc(-[n+]2c(-c3ccccc3)cc(-c3ccccc3)cc2-c2ccccc2)c1	.	1.64µM*	-13.0	1.64µM*	-66.5*	-25.7%
COc1cccc(/C=C/c2nc(S(=O)(=O)c3ccccc3)c(N3CCC(C(N)=O)CC3)o2)c1	.	?	.	?	-14.7	.
COc1cccc(C2=CC(c3cc(Br)ccc3F)n3nnnc3N2)c1 (stereo not given)	8.5%	1.3µM*	.	1.3µM*	.	.
Nc1ccc(CCN2CCCC2)cc1	4.9%	1.2%	23.8	7.2%	2.2	-1.6%
O=C(OCC(=O)c1ccc([N+](=O)[O-])cc1)/C(=C/c1ccc(Cl)cc1)NC(=O)c1ccccc1	5.3%	23.1µM*	1.1	16.4µM*	-12.0	5.0%
CC(C)[C@]1(NC(=O)[C@@H]2C=C3c4cccc5[nH]cc(c45)C[C@H]3N(C)C2)O[C@@]2(O)C3CCCN3C(=O)[C@H](Cc3ccccc3)N2C1=O (stereo not given in full)	17.8%[56.1 µM]	?	.	?	.	.
SMILES	TDP1 block	TDP1 cell noCPT	Giardia kill	TDP1 cell CPT	IL-1B inflam inh	ELG1 repair inh
COc1ccccc1N1CCN(CCc2c[nH]c3cc4c(cc23)OCO4)CC1	.	18.4µM*	-18.3	23.1µM*	?	.
CCCCN(Cc1ccccc1)C1CCN(CCc2ccccc2)CC1	5.5%	?	-10.7	?	-64.8*	-18.4%
Cc1cc(OC(=O)N(C)C)nn1C(=O)N(C)C	5.6%	.	.	.	.	.
COc1ccc(S(=O)(=O)Nc2ccccc2OC)cc1N=Nc1c(O)[nH]c(=S)[nH]c1=O	?	?	5.1	?	0.1	-12.5%
COC(=O)[C@@]12CCCCN1[C@H](c1ccc(-c3ccc(Cl)c(Cl)c3)c(OC)c1)[C@H]1C(=O)N(C)C(=O)[C@H]12	2.4%	16.4µM*	11.4	18.4µM*	1.8	-27.7%
CCCCCNc1c(C(=O)OCC)c(=O)[nH]c2ccccc12	-1.0%	13µM*	-3.0	?	1.0	?
CCN(CC)S(=O)(=O)c1ccc(C(=O)O)cc1	2.4%	23.2%	27.6	-11.8%	0.7	?
O=C=NC1CCCCC1	7.6%	.	.	.	.	.
NS(=O)(=O)c1ccc(CCNc2ccn3nc(-c4cccc(C(F)(F)F)c4)cc3n2)cc1	.	?	.	?	-20.5	.
CC(=O)c1cn(CCCOc2ccccc2)c2ccccc12	-2.4%	16.4µM*	-2.7	?	-3.6	-7.4%
COc1ccccc1NC(=O)c1oc2ccccc2c1NC(=O)c1ccccc1C(F)(F)F	3.8%	5.17µM*	.	3.66µM*	.	.
CN(C)C(=O)Oc1ccc(OCc2nc3ccccc3[nH]2)cc1	5.3%	10.3µM*	?	9.2µM*	-4.6	?
O=C(c1ccco1)c1cn(Cc2ccccc2)c2ccccc12	0.0%	?	-10.6	7.2%	4.1	16.9%
CN(C)[C@H](Cc1ccccc1)c1ccccc1	.	-13.5%	.	-2.4%	.	.
NC1CCCCC1N=Cc1c(O)n(CCc2ccc(F)cc2)c(=O)[nH]c1=O (stereo not given)	3.0%	18.4µM*	-8.3	?	-5.8	-14.3%
CCOC(=O)c1ccc(NC(c2ccc(N(C)C)cc2)P(=O)(OC(C)C)OC(C)C)cc1 (stereo not given)	9.8%	29.1µM*	2.5	?	8.5	-20.5%
